Measured values published in PubChem BioAssay AID1159580 (chemical genetic matrix, 2015).
Several values for one entry are separate records, joined by “and”; a condition that tells them apart may be missing. Equal entries are not always repeated. Screen size: about 5,500 compounds; about 2,000 (36%) were called active. Roughly 18% stayed inconclusive and do not appear here. Cut-off read from the data, not from the text of the source: active = normalized growth mostly below about 0.91 (no sharp cut-off); inconclusive = no clear call, values can overlap the other calls; inactive = mostly above about 0.92. The list shows a part of the results.

Test: chemical genetic growth profiling, strain panel (AID 1159580);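 note: tested at 20 µM; growth read once vehicle control cultures reached saturation at 30 °C; 1 = growth at the plate median or of vehicle wells; lower values mean less growth of the strain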
Details: S. cerevisiae deletion strains, growth OD

Measured: normalized growth

CN1CC(=O)N=C1N
inactive: locus YAL013W, strain DEP1, hits give low values 1.01 | locus YAL021C, strain ccr4, hits give low values 1.01 | locus YAL026C, strain drs2, hits give low values 1.03 | locus YAL030W, strain snc1, hits give low values 1.02 | locus YBL061C, strain skt5, hits give low values 1.03 | locus YBR009C, strain hhf1, hits give low values 1.05 | locus YBR021W, strain FUR4, hits give low values 1 | locus YBR023C, strain chs3, hits give low values 1.03 | locus YBR171W, strain sec66, hits give low values 1.03 | locus YBR229C, strain ROT2, hits give low values 1 | locus YBR231C, strain swc5, hits give low values 1.03 | locus YBR279W, strain paf1, hits give low values 1.03 | locus YCL011C, strain gbp2, hits give low values 1.03 | locus YCL016C, strain dcc1, hits give low values 1.02 | locus YCL029C, strain bik1, hits give low values 0.986 | locus YCL061C, strain MRC1, hits give low values 1.01 | locus YCL069W, strain vba3, hits give low values 1.02 | locus YCR088W, strain abp1, hits give low values 1.01 | locus YDL005C, strain med2, hits give low values 1.02 | locus YDL035C, strain GPR1, hits give low values 1.01 | locus YDL040C, strain nat1, hits give low values 1.01 | locus YDL074C, strain BRE1, hits give low values 1.03 | locus YDL101C, strain DUN1, hits give low values 1.02 | locus YDL134C, strain PPH21, hits give low values 1 | locus YDL185W, strain tfp1, hits give low values 0.992 | locus YDL192W, strain arf1, hits give low values 1 | locus YDR001C, strain nth1, hits give low values 1.01 | locus YDR069C, strain doa4, hits give low values 1.04 | locus YDR101C, strain arx1, hits give low values 0.991 | locus YDR137W, strain rgp1, hits give low values 1.1 | locus YDR159W, strain sac3, hits give low values 1.05 | locus YDR162C, strain NBP2, hits give low values 1.02 | locus YDR195W, strain ref2 0.969 | locus YDR297W, strain sur2, hits give low values 1.02 | locus YDR318W, strain mcm21, hits give low values 0.997 | locus YDR334W, strain swr1, hits give low values 1.02 | locus YDR335W, strain msn5, hits give low values 1.03 | locus YDR388W, hits give low values 0.997 | locus YDR392W, strain spt3, hits give low values 1.02 | locus YDR502C, strain sam2, hits give low values 0.995 | locus YEL003W, strain gim4, hits give low values 1.04 | locus YEL037C, strain rad23, hits give low values 1.01 | locus YEL061C, strain CIN8 (second series), hits give low values 1.02 | locus YEL061C, strain CIN8, hits give low values 1.01 | locus YER015W, strain faa2, hits give low values 1.02 | locus YER016W, strain bim1, hits give low values 1.02 | locus YER110C, hits give low values 0.992 | locus YER111C, strain swi4, hits give low values 1.04 | locus YER155C, strain BEM2 (second series), hits give low values 1.06 | locus YER155C, strain BEM2, hits give low values 1.01 | locus YER167W, strain BCK2, hits give low values 1.01 | locus YFR010W, strain ubp6, hits give low values 1.03 | locus YGL078C, strain dbp3, hits give low values 0.995 | locus YGL086W, strain mad1, hits give low values 0.998 | locus YGL167C, strain pmr1, hits give low values 1.03 | locus YGL173C, strain kem1, hits give low values 1.03 | locus YGL227W, strain vid30, hits give low values 1.02 | locus YGL240W, strain doc1, hits give low values 1.05 | locus YGL248W, strain PDE1, hits give low values 1.01 | locus YGL253W, strain hxk2, hits give low values 1.02 | locus YGR078C, strain PAC10, hits give low values 1.01 | locus YGR135W, strain pre9, hits give low values 1 | locus YGR229C, strain SMI1, hits give low values 1.02 | locus YGR252W, strain gcn5, hits give low values 0.965 | locus YHR013C, strain ard1, hits give low values 1.06 | locus YHR027C, strain rpn1, hits give low values 1.02 | locus YHR030C, strain SLT2, hits give low values 1.01 and 0.962 | locus YHR079C, strain IRE1 (second series), hits give low values 0.994 | locus YHR079C, strain IRE1, hits give low values 0.966 | locus YHR094C, strain hxt1, hits give low values 0.994 | locus YHR129C, strain ARP1, hits give low values 1.01 | locus YHR142W, strain chs7, hits give low values 0.996 | locus YHR200W, strain rpn10, hits give low values 0.997 | locus YIL066C, strain RNR3, hits give low values 1.02 | locus YIL073C, strain SPO22, hits give low values 1.03 | locus YIL125W, strain kgd1, hits give low values 0.988 | locus YIR030C, strain dcg1, hits give low values 0.998 | locus YJL092W, strain hpr5, hits give low values 1.01 | locus YJL095W, strain BCK1 (second series), hits give low values 1.03 | locus YJL095W, strain BCK1, hits give low values 1.03 and 0.956 | locus YJL115W, strain asf1, hits give low values 1.02 | locus YJL129C, strain trk1, hits give low values 1.04 | locus YJL134W, strain LCB3, hits give low values 1.01 | locus YJL154C, strain vps35, hits give low values 1.02 | locus YJL164C, strain tpk1, hits give low values 1.05 | locus YJL166W, strain qcr8, hits give low values 1.03 | locus YJL168C, strain set2, hits give low values 1 | locus YJL187C, strain SWE1 (second series), hits give low values 1.02 | locus YJL187C, strain SWE1, hits give low values 1.03
